Article PMC4336329 (PLoS ONE, 2015)
In all, about 310,000 compounds went through this assay and about 2,200 (0.71%) showed an effect of 50% or more. Effects have a minus sign here. This is one part of a sample in which strong results are shown more often than they occur.

The compounds below were run against human ether-à-go-go-related gene (hERG) potassium channel (human, UniProt Q12809) (assay: primary screen, population patch clamp on CHO cells stably expressing hERG; higher = less effect of the substance).
human ether-à-go-go-related gene (hERG) potassium channel, sequence (Q12809 whole entry, looked up): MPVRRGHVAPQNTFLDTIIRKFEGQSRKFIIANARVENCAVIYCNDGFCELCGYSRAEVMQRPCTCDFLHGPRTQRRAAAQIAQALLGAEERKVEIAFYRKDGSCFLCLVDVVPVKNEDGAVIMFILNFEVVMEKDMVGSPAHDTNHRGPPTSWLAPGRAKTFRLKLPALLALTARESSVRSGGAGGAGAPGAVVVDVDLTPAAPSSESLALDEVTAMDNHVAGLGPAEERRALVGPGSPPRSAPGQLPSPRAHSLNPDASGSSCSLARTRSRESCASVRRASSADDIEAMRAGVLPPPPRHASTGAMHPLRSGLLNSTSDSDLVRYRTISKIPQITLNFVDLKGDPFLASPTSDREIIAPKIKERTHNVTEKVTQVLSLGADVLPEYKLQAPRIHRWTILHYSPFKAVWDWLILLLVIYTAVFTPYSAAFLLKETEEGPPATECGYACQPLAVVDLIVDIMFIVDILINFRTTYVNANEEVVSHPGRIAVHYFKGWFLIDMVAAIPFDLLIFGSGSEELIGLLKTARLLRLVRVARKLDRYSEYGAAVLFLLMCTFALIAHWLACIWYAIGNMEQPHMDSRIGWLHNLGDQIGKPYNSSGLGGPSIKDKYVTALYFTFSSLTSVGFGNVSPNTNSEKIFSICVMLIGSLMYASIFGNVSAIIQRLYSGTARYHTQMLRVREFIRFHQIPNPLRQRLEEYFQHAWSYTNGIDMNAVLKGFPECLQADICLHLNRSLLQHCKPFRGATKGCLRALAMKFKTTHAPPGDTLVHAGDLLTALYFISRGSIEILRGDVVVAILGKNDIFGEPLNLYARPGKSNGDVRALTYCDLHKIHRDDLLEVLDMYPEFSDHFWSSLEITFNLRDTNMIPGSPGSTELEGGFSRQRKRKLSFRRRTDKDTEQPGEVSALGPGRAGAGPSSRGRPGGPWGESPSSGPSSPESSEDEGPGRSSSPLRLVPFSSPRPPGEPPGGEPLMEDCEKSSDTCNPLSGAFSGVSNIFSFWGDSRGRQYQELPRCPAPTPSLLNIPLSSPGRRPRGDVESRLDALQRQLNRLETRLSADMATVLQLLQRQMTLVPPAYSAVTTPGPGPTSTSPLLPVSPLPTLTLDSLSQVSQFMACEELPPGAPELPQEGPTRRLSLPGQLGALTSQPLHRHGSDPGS

Row | Structure (SMILES) | hERG current change (%, negative = inhibition) at 1uM
1 | COc1ccc(NC(=O)CN2CCN(CC(=O)Nc3ccccc3Cl)CC2)cc1 | -79.3%
2 | CCCCCCCCCCOC(=O)Cn1c(COc2cccc(C)c2)[n+](C)c2ccccc21.[Cl-] | -43.9%
3 | CCC(CC)NCCOC(=O)c1ccc([N+](=O)[O-])cc1 | -3.41%
4 | O=C(Nc1ccccn1)c1cc2ccccc2o1 | 9.79%
5 | O=C(c1cccs1)N1CCN(C(=O)N2CCOCC2)CC1 | 15.2%
6 | CN(C)CCCN=Cc1c(O)n(Cc2ccccc2)c(=O)c2ccccc12 | -25.5%
7 | CCOC(=O)N1CCN(Cc2nc(N)nc(Nc3ccc(Cl)cc3)n2)CC1 | -22.7%
8 | COc1cccc(C(=O)C2CCCN(Cc3cccn3-c3ccccn3)C2)c1 (stereo not drawn) | -84%
9 | COc1ccc(OCCN2CCN(C(=O)c3ccc(OC)c(OC)c3)CC2)cc1 | -35.6%
10 | COc1ccccc1C(=O)Nc1ccnn1C1CCN(Cc2cn(C)c3ccccc23)CC1 | -74.9%
11 | O=C(CN1CCN(Cc2ccccc2)CC1)Nc1ccc(F)c(F)c1.O=C(O)C(=O)O | -21.9%
12 | CCSC1(SCC)N=C(N)C2(C#N)C(c3ccccc3)NC3=C(CCC3)C12C#N (stereo not drawn) | 14.4%
13 | COc1ccc(C(=O)N2CCC(C(=O)Nc3ccc4c(c3)OCO4)CC2)cc1 | -59%
14 | Cc1cccc[n+]1CCCCCCCCCC[n+]1ccccc1C.[Br-] | 20.8%
15 | COc1cccc(OCC(O)CN2CCN(c3ccc(Cl)cc3)CC2)c1 (stereo not drawn) | -14.1%
16 | COc1ccccc1N(CC(=O)NC1CCCC1)C(=O)CCC(=O)Nc1cc(C)on1 | 8.06%
17 | O=c1c2ccccc2nc(-c2ccccc2)n1-c1nccs1 | 11.6%
18 | CCOc1ccc(CN2CCN(Cc3c[nH]c4ccccc34)CC2)cc1.O=C(O)C(=O)O | -85.8%
19 | Oc1c(C=Nc2ccccc2)sc2ccccc12 | 12.4%
20 | N#Cc1nc(COc2ccccc2)oc1N1CCN(Cc2ccccc2)CC1 | -3.01%
21 | CCc1cc2c(N3CCCCC3)ncnc2s1.Cl | 5.54%
22 | Cn1nc(C(F)(F)F)cc1Oc1ncc(C(F)(F)F)cc1Cl | 12.5%
23 | COc1cc(C(=S)N2CCOCC2)ccc1OC(=O)c1ccc([N+](=O)[O-])cc1[N+](=O)[O-] | 15.5%
24 | O=C(Nc1ccccc1N1CCCCC1)c1ccccc1F | -5.76%
